The whole screen tested about 53,000 sequences, of which about 3,700 (7%) were called active.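 Rule for the calls: active = gene knockdowns whose robust z-score for IL-1 alpha signal is at least 2 or at most -2, so actives lie on both sides; inactive = the rest.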 Shown is part of a subset that was picked to be rich in actives.
assay: Components of the Cytosolic LPS Sensing Pathway: Gene Identification via Genome-wide siRNA Screen; conditions: RAW264.7 macrophages, IL-1a HTRF, actives lie on both sides, screened at 100 nM (by protocol), cells primed 5 h with Pam3CSK4 first;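 note: robust z of the log signal after scaling to non-targeting control siRNA wells of the plate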
Outline: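 Read-out: IL-1a HTRF on supernatant, divided by plate negative-control median ×100, log-transformed and converted to robust z-score. Cells were RAW264.7 given 100 nM siRNA, Pam3CSK4-primed 5 hours, then LipidA-transfected 24 hour.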

z-score, active:
GCCUAUCAGAAGCUGUUAATT against Eif2ak2 3.59
GGCAUUGAGAUGCUGGAAATT against Trappc4 2.46
GGACACCAUAUGGUUAGCUTT against Tedc1 -2.25
GGACGUGUAGCUUGGAAUATT against Rnf26 5.33
GGCUAUAGCAGCACAUUGGTT against Ylpm1 2.57
CCCUCCACAGAUGAACACCTT against Lgals4 -2.02
GGACAAGCUGAAGACGCACTT against Zfp64 3.03
GGUGGUAUCACCUCUAUCATT against Cfap52 -2.49
GGUCACAGCAAGUUAAUAATT against Ranbp9 -2.1
GGCAAUUCACUGUGAGUAATT against Mettl21a -2.18
GCCUAGUUCUUUAUGCUAUTT against Golga4 4.37
GGGCGAAAACCAUUCAAAUTT against Zfp112 3.38
GCUGUGAAUUCCAAAUGCGTT against Myh4 3.33
GGAUUUUGUCGGCAAGGCCTT against Ap5s1 -3.12
GUCAUGGUAGGGAUUUACATT against Taar4 -2.83
CCGUCAUCACUGAUCAGUUTT against Olfr684 2.7
GCGGCUAGGAUUUCUGGGATT against Mindy3 2.34
GGCUACCAUGGACACAUCATT against Magea7-ps -2.31
CGCUCUGUUAAUGCAGGAUTT against Papss1 3.22
GCUGUUAAAACUCUCGUUATT against Pdk3 2.02
GGAUGUGCCAUUGAAGAUCTT against Atg4c 2.07
GGAGACAACCUGUACUCAGTT against Zfp352 -3.18

z-score, inactive:
CCUAAUUUGAUCCUUCGAATT against Zfp672 -0.947
GCAACCAUUUAAGAAGACCTT against Tnfrsf9 -0.301
CCCAGCUUUCAUCCUUUGUTT against Emc7 0.237
GGAGACCUGUGACUCCUUATT against 4932415M13Rik 1.9
GCACUGUGACGAUACAAGATT against Asb1 -1.17
GGAUGUCCGGAAGAUGUUUTT against Celf3 -0.284
GGAACAUCCAGUCUCUCACTT against Fbxo31 0.244
GGACUCAGAUAUCUUUCAGTT against Adck1 -0.328
GGUUCAGAAGUCUAUGUCUTT against Ufsp1 0.866
GCAUUUCCUUAACACUCCCTT against Msmb -0.614
GGAUGUGUGUGUCUCCUCATT against Prr9 -0.256
GCCUAUGCAGCUCUCUCUGTT against Acat3 0.772
GGAUGUUCAACCUAAACGATT against Ferd3l -0.347
GCCGAACGUGUUUAAACUCTT against Psd3 0.0404
GGUCUUUCAAGUUGCAUACTT against Lama1 0.491
GGUUCUGGUAUAAGUUAACTT against Gabrg3 0.292
GGUUUGAUGACAAAUACACTT against Spcs2 1.6
GGGCAUGUUUAACGACAUUTT against Csf2ra 1.49
GGAACUUCAUCCAAACUGATT against Ap4m1 -0.12
CCUUGUGUAUGAAAUACUUTT against Taf1b -0.282
GGGAUUCCAGACAUGGGAATT against Alg9 -0.191
GGAGGAGAUUGUCCAGAAATT against Ecm1 1.2
GCUGAGUCCAUUGAAGAAGTT against Pebp4 0.255
AGCCGAUCCUGUGCCUGUUTT against Dnph1 0.592
CCACAUGUCACAUCUUUUCTT against Mrpl47 0.16
GCUAACAGUAUCCUUAUUUTT against Vmn1r53 -0.436
GGAUUUGGGUUUUCUAUAATT against Cfb -0.0373
GGAGGCUUUUCAGACCAAGTT against 3830406C13Rik 0.334
GGUACAAACUCUCCCUAGATT against Ube2c -1.29
CCCAGAUGGAUUUUUGCAUTT against Gm10413 0.102
GGAACAACAUUGUUCUAAATT against Fstl5 0.759
GGACUGUGGCACAGAGAAATT against Hgfac -0.116
UGGCCUGAUCAUGAACAGUTT against S100a7a 1.21
GCACCUCUACACUUUAGAUTT against Rack1 -0.0792
GCAUUACACUUAACUGACGTT against Zfp652 -1.28
CGUGGAUAUCAGAAAGCAATT against Cfhr2 -0.487
GGAAACCAGACUUUCCCUATT against Vmn1r43 -0.18
GGCAUAUAUACAUGCCUGCTT against Vmn1r215 0.833
GGAGGAACUGGAUUCUUACTT against Eps8l3 -0.348
GGAACUUGAGGUUUUCUGGTT against Spag17 -1.89
GGAAGAGGAGGUGACAUACTT against Exd1 -1.15
GGUGCUGCUUUAUUCCUGGTT against Dhcr7 -0.632
GGUGCAUUAUAAGAAUCGCTT against Fhl1 0.144
GGAGGAAAAUCAGACAGGATT against Olfr1419 -0.13
GCAUCAAAAUCGGUUUCUGTT against Lkaaear1 0.759
GGCCUAAUCGAAAUGUGGCTT against Trim12a 0.515
GCUGUGACUCUACUGGAGGTT against Zfp397 0.746
GCCGGAAGAAACUCAUGCUTT against Mad2l1bp -0.152
GCCAGAAGACUGUAUACCATT against Rp9 -0.0396
GGGAAAAAGAACAAGAUCATT against Cep57l1 -0.799
GCCUAGUGACCCUUUACUATT against Stx1a 0.51
GGGACCCUACAAAAUCAUUTT against Ganab 0.467
GGAACAUCUUCAAAGAAGATT against Minar1 -0.963
CCUGAUGCCAGUUAACAGUTT against Rcan1 0.516
GGAUACAUUCCAGACAUACTT against Map3k2 -0.0192
GGUCAUCGAUAAGAAAAGATT against Hunk -1.09
UCUUUGGCAACACUACCAUTT against Olfr1386 0.366
GGCGAUGAAGAAGUAAUUUTT against Appl2 -1.2
GCCUAAGAAAUUAGUGAAUTT against Rflna 0.204
GGCAAAUUAUUAGUACAGUTT against Gabpa 1.41
GGAAAAGGAGGAGAGUUAUTT against Nkapl 0.153
GGGCCUUAAUUUUCCUUUUTT against Podxl -0.107
GGGAAUUGAUGAAAGCUCUTT against Gigyf2 -0.369
GCGUAUUACACCCUUGGAATT against Terf1 -0.462
CGCAAAAACUGGUGUAACCTT against Arhgef1 -0.958
CGGCUGUGUGCAUUUAAAGTT against Bmpr2 0.616
GGAUCUGCAUUUCACUAUUTT against Pi4ka 0.818
GGAGAUGGCCACCUAUUUGTT against Csnk1g2 -0.325
CCAACACUGAGCUCAGAAGTT against Igfbp2 -1.34
CGAACUUCCAAAAAGUUCATT against A430005L14Rik -0.498
GUAUAGUGUAUCUCAUCAUTT against Olfr1107 1.56
GCGAUAUGCAGAGAAGCGGTT against Prpf8 -1.63
GGGCAUCAAGUGUAAAAAATT against Med7 -0.384
GCUCCUACAGAGAAUAAGATT against Eny2 -1.7
UAAAUACUUACCAGCUGGATT against Olfr1306 1.06
GGAAGGAAACUACGAAGGUTT against Edn1 -0.534
CCAUAGUUUUGGUUACCAATT against E330037G11Rik -0.213
GGAGCACAGUUUUGGUGCUTT against Olfr576 1.82
GGAGGUGGUGCUUAAAGGUTT against Rnf122 0.41
CCUUCUUAUUGCUUAACCCTT against Scd3 0.279
GCACAAGAAAUCGAAUAUGTT against Acr -0.00119
GCGCAUCGAAAAAUGGAUUTT against Rgl3 0.236
GGACUUGUCCGCUCAUUGGTT against Usp54 -1.13
CCAAAUUGUCUCUUCUAACTT against Dnah1 0.0269
GGCUGGUACUCCAUUUUAGTT against Neil2 0.0451

— PubChem BioAssay AID1508600 (Functional Genomics Laboratory (NCATS/FGL), 2020)
